Compounds with a hit are over-represented: about 0.87% of the library has one in this group of screens.
FEN1 inh = blocks human flap endonuclease 1; P39748; Recombinant FEN1 flap cleavage, fluorescence, 15 min; Potency, µM (highest dose often 114 µM), without a hit: top-dose activity change, negative = inhibition, usual class: inhibitors; actives 0.35% (n = 390,000); further: nearly all actives have a fitted effect of over 65% in size
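Quantitative HTS format: each compound was titrated, incubated with 10 nM nuclease for 15 min at room temperature, then challenged with flap substrate at 50 nM final. Signal change over 15 min gave concentration–effect curves.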
WRN inhibitor = WRN helicase (human) inhibition; actives 0.46% (n = 360,000); WRN helicase unwinding, fluorescent forked duplex, kinetic; Q14191; AID 651768; Potency, µM (titrated, usually from 114 µM), for the others: at the highest dose activity change, negative = inhibition, actives largely listed as inhibitors; further: nearly all actives have a fitted effect of over 55% in size
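WRN at 20 nM final preincubated with compound 15 min at room temperature; reaction started with 100 nM fluorophore/quencher forked duplex oligonucleotide and 2 mM ATP final. Unwinding followed kinetically by red fluorescence (ex 525, em 598 nm).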
BLM helicase inh = inhibitors of human Bloom syndrome helicase BLM; recombinant BLM DNA unwinding, fluorescence dequenching; Potency, µM (series often up to 56.1 µM), for the others: at the top dose activity change, negative = inhibition, most hits filed as inhibitors; actives 0.2% (n = 350,000);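 further: plate controls were vehicle for no effect and no enzyme for full effect; nearly all actives have a fitted effect of over 35% in size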
APE1 inh-1 = inhibitors of human APE1 endonuclease. P27695. recombinant APE1, TAMRA/BHQ-2 abasic DNA cleavage fluorescence. Potency, µM (highest dose often 65.8 µM), for inactives: at the top dose activity change, negative = inhibition, hits mostly inhibitors. actives 0.35% (n = 350,000). AID 2517;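 further: plate controls were vehicle for no effect and reference inhibitor for full effect; nearly all actives have a fitted effect of over 55% in size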
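Readout is kinetic fluorescence (ex 525, em 598 nm) from cleavage of 50 nM TAMRA/BHQ-2 THF abasic duplex by 0.75 nM APE1, compound added 15 min beforehand at RT.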
RECQ1 helicase = RECQ1 (human) helicase inhibition. P46063. RECQ1 DNA unwinding, red fluorescence kinetic read. Potency, µM (series often up to 57.3 µM), inactives show at the highest dose activity, negative = inhibition, usual class: inhibitors. actives 0.54% (n = 240,000). AID 2549;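 further: plate controls were vehicle for no effect and no enzyme for full effect; nearly all actives have a fitted effect of over 30% in size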
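RECQ1T1 50 nM; forked duplex (20 bp + 30-nt ss tails) 200 nM, ATP 2 mM final; pH 8.0, 2 mM MgCl2, 2.5 ug/ml poly(dI-dC); 15 min compound preincubation; discontinuous kinetic read over 2 h at RT.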
APE1 dye cs = displaces fluorescent dye from DNA, flagging APE1 artifacts; shares compounds with APE1 inh-1; DNA fluorescent dye displacement counterscreen, fluorescence; Potency, µM (highest dose often 28.5 µM), for the others: top-dose activity change, negative = inhibition, actives largely listed as inhibitors; actives 7% (n = 480);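 further: loss of thiazole orange fluorescence as the dye is displaced from duplex DNA; 0% = ThO with dsDNA and no compound and -100% = ThO without dsDNA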
Endo IV inh = blocks E. coli endonuclease IV DNA cleavage; shares compounds with APE1 inh-1; E. coli Endo IV, fluorogenic AP-site DNA cleavage; Potency, µM (titrated, usually from 27.1 µM), for inactives: at the highest dose activity change, negative = inhibition, usual class: inhibitors; actives 4% (n = 560); AID 2565;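 further: plate controls were uninhibited enzyme wells for no effect and no enzyme buffer wells for full effect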
APE1 inh-2 = APE1 (human) endonuclease inhibition, confirmation | actives 44% (n = 750) | purified APE1, fluorogenic abasic-site DNA cleavage | shares compounds with APE1 inh-1 | AID 2572 | Potency, µM (series often up to 57.1 µM), for inactives: at the top dose activity change, negative = inhibition, most hits filed as inhibitors; further: nearly all actives have a fitted effect of over 30% in size
APE1 FP = APE1 (human) DNA binding inhibition, fluorescence polarization. shares compounds with APE1 inh-1. APE1 binding to TAMRA-labelled double-stranded DNA, fluorescence polarization displacement. Potency, µM (series often up to 28.5 µM), without a hit: top-dose activity, negative = inhibition, usual class: inhibitors. actives 7% (n = 480)
* = called active by the depositor; i = inactive; ? = inconclusive; . = no result given; [ ] = remark or other dose. The call rests on the fitted dose curve; in most records, active means well fitted curve in the direction sought with a large enough effect; inconclusive means small, poorly fitted or top-dose-only effect, or another doubt; inactive means no such curve, though single readings can be large; an effect the other way counts as inactive or inconclusive. Unless noted, on the % scale 0 is the no-effect control and ±100 the full control effect; potency means the concentration at half of the fitted maximal effect.

SMILES	FEN1 inh	WRN inhibitor	BLM helicase inh	APE1 inh-1	RECQ1 helicase	others
CC(=O)[O-].CC(=O)[O-].O.O.O.[Pb+2]	.	.	.	-3.5%	-3.4%
COc1cc(N2CCOCC2)ccc1/C=C1\C(=O)NC(=O)N(Cc2cccs2)C1=O	-13.4%	50.1µM*	-5.8%	-2.0%	i
N=C(N)c1ccc(-c2ccc(-c3ccc(C(=N)N)cc3)o2)cc1	39.8µM*	.	.	.	.
C=CCN1C(=O)/C(=C/c2ccc3c(c2)CCCN3CCC)C(=O)NC1=S	-9.9%	56.2µM*	-8.7%	-11.3%	?
Cc1ccsc1/C=C1\C(=O)NC(=S)N(C)C1=O	79.4µM*	50.1µM*	5.2%	-11.4%	.
Oc1c(Br)c(Br)c(Br)c(Br)c1Br	50.1µM*	-29.1%	.	2.9%	?
COc1ccc(OC)c(N2C(=O)/C(=C/c3ccco3)C(=O)NC2=S)c1	8.91µM*	3.16µM*	1.58µM*	0.0947µM*	.
Cc1ccc(N2C(=O)/C(=C/c3ccc(CN(CCC#N)S(C)(=O)=O)o3)C(=O)NC2=S)cc1C	.	.	-17.0%	?	25.1µM*
CN1C(=O)/C(=C\c2ccc(N3CCCCC3)o2)C(=O)NC1=S	6.0%	-17.9%	-1.3%	5.7%	-10.2%
NC1CCCCC1N (stereo unspecified)	.	.	-4.7%	-1.7%	-9.7%
Cc1ccc(N2C(=O)NC(=O)/C(=C/c3ccc(OC(=O)c4cccs4)cc3)C2=O)cc1	14.5%	50.1µM*	-1.5%	-4.8%	-7.3%
O=C1NC(=S)N(c2ccc(F)cc2)C(=O)/C1=C/c1ccco1	.	.	3.16µM*	0.212µM*	.
CO/N=C(/C(=O)NC1C(=O)N2C(C(=O)O)=C(CSc3nc(=O)c(O)nn3C)CSC12)c1csc(N)n1 (stereo unspecified)	.	.	-5.1%	?	-3.0%
COc1cc(N2CCOCC2)ccc1/C=C1\C(=O)NC(=O)N(Cc2ccc3c(c2)OCO3)C1=O	-14.0%	50.1µM*	-3.9%	4.2%	-2.4%
COc1ccc(/C=C2\C(=O)NC(=S)N(C)C2=O)cc1C	50.1µM*	20µM*	-3.0%	1.4%	0.7%
CN1C(=O)/C(=C/c2ccc(N3CCCCCC3)o2)C(=O)NC1=S	-6.1%	-18.9%	-9.7%	?	-13.5%
Cc1ccc(N2C(=O)NC(=O)/C(=C\c3ccoc3)C2=O)cc1	-29.3%	?	3.4%	?	?
Oc1ccc2[nH]cc(CCCCN3CC=C(c4ccccc4)CC3)c2c1	.	.	-7.5%	-1.9%	-9.2%
COC(=O)[C@]1(C)CC[C@@]2(C)CC[C@@]3(C)C4=CC=C5C(=CC(=O)C(O)=C5C)[C@@]4(C)CC[C@@]3(C)C2C1 (stereo partly specified)	.	.	-3.8%	4.0%	-6.3%
CN1C(=O)/C(=C\c2ccc(N3CCCCCC3)cc2)C(=O)NC1=S	-8.1%	-16.9%	-6.5%	7.1%	-5.5%
CN1C(=O)/C(=C/c2ccc(Cl)s2)C(=O)NC1=S	-23.7%	14.1µM*	-0.2%	-9.4%	.
O=C(O)c1ccc2[nH]cc(CCCCN3CC=C(c4ccccc4)CC3)c2c1	.	.	-12.9%	?	-9.9%	APE1 dye cs=-0.7%[57.1 µM];Endo IV inh=19.0%[57.1 µM];APE1 inh-2=?;APE1 FP=15.4%[57.1 µM]
NC(=O)OCCCc1ccccc1	-0.6%	-2.0%	4.6%	.	.
COC(=O)[C@@H]1[C@H]2CC[C@@H](C[C@H]1OC(=O)c1ccccc1)N2C	.	.	.	-3.3%	.
CCCCn1c(O)c(/C=N/NC(=O)c2ccncc2)c(=O)[nH]c1=S	-6.3%	31.6µM*	-1.9%	-2.2%	?
SMILES	FEN1 inh	WRN inhibitor	BLM helicase inh	APE1 inh-1	RECQ1 helicase	others
CC1(C)C(C(=O)NN2C(=O)c3ccccc3C2=O)C1(C)C	-9.9%	5.5%	-4.8%	1.7%	-10.4%
C=CCN1C(=O)/C(=C\c2ccc(N3CCOCC3)o2)C(=O)NC1=S	12.0%	-25.5%	-4.3%	?	-21.7%
C=C(C)C(=O)OCC1CO1 (stereo unspecified)	.	.	.	-2.7%	3.2%
O=C1NC(=S)N(c2ccc(F)cc2)C(=O)/C1=C\c1ccoc1	7.94µM*	?	-17.2%	?	31.6µM*
CCOP(=S)(OCC)Oc1ccc([N+](=O)[O-])cc1	.	.	.	-3.3%	-9.2%
Nc1nc(/C(=C/CC(=O)O)C(=O)NC2C(=O)N3C(C(=O)O)=CCSC23)cs1 (stereo unspecified)	.	.	-6.3%	.	-6.7%	APE1 dye cs=1.6%[57.1 µM];Endo IV inh=65.0%[57.1 µM];APE1 inh-2=?;APE1 FP=-0.6%[57.1 µM]
O=C1c2ccccc2C(=O)N1SC1CCCCC1	-5.3%	50.1µM*	-1.6%	-3.0%	i
O=C1NC(=O)N(c2ccc3c(c2)OCO3)C(=O)/C1=C/c1ccc(N2CCCC2)o1	6.7%	-3.9%	-0.7%	0.4%	-7.4%
C=CCN1C(=O)/C(=C/c2ccc(Br)s2)C(=O)NC1=S	?	56.2µM*	-14.6%	32.3%	.
C=CC1CC=CCC1 (stereo unspecified)	.	.	.	-2.3%	-7.2%
Cl/C=C\Cl	.	.	.	-2.9%	-13.6%
Cc1cccc(N2C(=O)/C(=C/c3ccc(CN(CCC#N)S(C)(=O)=O)o3)C(=O)NC2=S)c1	?	28.2µM*	-7.7%	?	17.8µM*
O=c1cc(-c2ccc(O)c(O)c2)oc2c(C3O[C@H](CO)[C@@H](O)[C@H](O)[C@H]3O)c(O)cc(O)c12 (stereo partly specified)	-18.4%	-5.6%	-3.5%	0.891µM*	-14.8%	APE1 dye cs=?;Endo IV inh=73.5%;APE1 inh-2=?;APE1 FP=-3.9%
CN1C[C@H](C(=O)N[C@]2(C)O[C@@]3(O)[C@H]4CCCN4C(=O)[C@H](Cc4ccccc4)N3C2=O)C[C@H]2c3cccc4[nH]cc(c34)C[C@@H]21	.	.	-15.4%	-8.0%	-6.7%
COc1cc(N2CCOCC2)ccc1C=C1C(=O)NC(=O)NC1=O	-2.0%	-25.5%[57.1 µM]	-0.3%	-1.3%	-9.1%
C=C(C)C(N)=O	.	.	.	14.5%	-10.7%
Clc1cc(Cl)c(Cl)c(Cl)c1	.	.	.	6.7%	11.0%
CCOC(=O)CCCc1cc[c]([Sb](=[O])([OH])[OH])cc1	3.55µM*	.	.	.	.

Assay outcomes: PubChem, National Center for Advancing Translational Sciences (NCATS)
